Here are results for 55 compounds from PubChem BioAssay AID1910 (Broad Institute, 2009).

Screen size: about 300,000 compounds; about 950 (0.32%) were called active.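 How the source made its calls: active means mean activation of at least 10% of the iron chelator positive control signal, with at least half of replicates also reaching 10%; inconclusive means mean and replicate majority disagree about reaching 10%; inactive means mean and most replicates under 10%.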 This excerpt belongs to a sample that is enriched for actives.

The test is described as follows: hypoxia response element reporter activation – cell-based, U2OS HRE-luciferase, luminescence, primary screen (AID 1910). The note with it: hits give high values, screened at 7.5 µM (by protocol), normalized: DMSO 0%, desferrioxamine 100%.
Take `CNC(=O)C(=O)N/N=C/c1ccccn1`: the activation was -0.138% (inactive).
Turning to `CN(C)CCCNC(=S)N1CCC(c2nc3ccccc3[nH]2)CC1`, the activation is 0.0482% (inactive).
Regarding `C/C(=N\NC(=O)Cc1ccc(Cl)cc1)c1ccccn1`, the activation was 17.7% (active).
As for `CC(=O)N1CCN(CCN=CC2=C(O)CC(C)(C)CC2=O)CC1`, the activation was -0.482% (inactive).
On to `O=C(N/N=C/c1ccccc1O)C1CCCC1`, for which the activation is 0.236% (inactive).
Then `COc1ccc(N2C(=O)CNC2=S)cc1`, with -0.317% (inactive).
In the case of `CCOC(=O)C1CCN(C(=O)COC(=O)C2CCN(S(=O)(=O)c3ccc4c(c3)OCCO4)CC2)CC1`, the activation was 0.496% (inactive).
As for `NC(=O)c1ccsc1NC(=O)COC(=O)Cc1n[nH]c(=O)c2ccccc12`, the activation is 0.145% (inactive).
Then `COc1cc(OC)nc(S(C)(=O)=O)n1`, with 0.158% (inactive); and `O=C(Nc1ncccc1O)c1ccc(C(=O)c2ccccc2)cc1`, with 14.2% (active).
On to `O=C(N/N=C/c1ccccc1O)/C(=C/c1ccccc1)CCO`, for which the activation was 31.1% (active).
In the case of `N#CCCN(C(=O)COC(=O)C1CCN(c2ccc(C(F)(F)F)cn2)CC1)c1ccc(F)cc1` it was 0.186% (inactive); in that of `O=C1CC2(CCN(C(=O)COc3ccc(F)cc3)CC2)Oc2ccccc21`, -0.0585% (inactive); in that of `Cc1onc(-c2ccccc2Cl)c1C(=O)OCc1nnc(-c2ccccc2)o1`, 0.814% (inactive).
On to `COc1ccccc1-c1cc(C(=O)NCCCn2ccnc2)no1`, for which the activation was 0.0935% (inactive).
For the compound `CCOc1nc(NCCN2CCOCC2)nc(Nc2ccc(C)cc2)n1`, the activation is 296% (active).
As to `Cc1ccc(C(C)NC(=O)Cn2nc(C)c([N+](=O)[O-])c2C)cc1` (stereo not given), the activation is -0.456% (inactive).
Regarding `CCc1nnc(NS(=O)(=O)c2ccc(NC(=O)c3cccc(OC(F)(F)C(F)F)c3)cc2)s1`, the activation was -0.386% (inactive).
Turning to `COc1ccc(/C=C(\C#N)C(=O)OCC(=O)N(C)C2CCS(=O)(=O)C2)cc1` (stereo not given), the activation was -41.3% (inactive).
In the case of `COc1ccc(CNC(=O)C2CCN(C(=O)c3ccccc3)CC2)cc1`, the activation is -0.358% (inactive).
In the case of `CC(NC(=O)c1ccccc1SCC(=O)N1CCCC1)c1ccccc1` (stereo not given), the activation is -0.504% (inactive).
For `CCNC(=S)N1CCN(CCN=CC2=C(O)CC(C)(C)CC2=O)CC1`, the activation is -0.656% (inactive).
With `CC(=O)Nc1ccccc1NC(=O)c1cc(C)cc(C)c1`, the activation is -0.124% (inactive).
Take `O=C(c1ccc(F)cc1)N1CCC(C(=O)N2CCN(S(=O)(=O)c3ccccc3Br)CC2)CC1`: the activation was 1.51% (inactive).
In the case of `CS(=O)(=O)n1nc(-c2ccccc2)nc1NCc1ccco1` it was 16.1% (active); in that of `Nn1c(SCC(=O)NC2CCCC2)nnc1-c1ccccc1F`, -0.0397% (inactive).
As for `Cc1nnc(N/N=C/c2ccccn2)[nH]c1=O`, the activation is 117% (active).
As for `COc1ccc(NC(=O)c2cccc(NC(=O)c3ccco3)c2)c(OC)c1`, the activation was 10.1% (active).
As for `COc1ccc(NC(=O)CN(C)C(=O)c2n[nH]c3ccccc23)cc1`, the activation is 2.08% (inactive).
Consider `COc1cc(CN2CCC(C(N)=O)CC2)ccc1OCc1ccccc1`, for which the activation was 5.51% (inactive).
Then `CCCCCN(C(=O)CCC(=O)OCC(=O)NC1CCC(C)CC1)c1c(N)n(CCCC)c(=O)[nH]c1=O` (stereo not given), with 0.288% (inactive).
For the compound `Cc1ccc2[nH]c3c(=O)n(CC(=O)NCCc4ccc(Cl)cc4)ncc3c2c1`, the activation is 0.0828% (inactive).
Then `CCNS(=O)(=O)c1ccc(NC(=O)c2cncc(Br)c2)cc1`, with 94.2% (active); and `O=C(NCCCN1CCOCC1)c1cc(-c2ccc(Cl)cc2)on1`, with -0.141% (inactive); and `Cc1ccc(C(=O)O)cc1NC(=O)c1ccc(Cn2nc(C)c(Cl)c2C)o1`, with -0.0752% (inactive).
On to `COc1ccc(-c2cc(C(F)(F)F)nc(SCC(=O)Nc3ccc4c(c3)OCO4)n2)cc1OC`, for which the activation is -1.49% (inactive).
Then `COc1ccc(CCNC(=O)CSc2nnc3ccc(-c4ccncc4)nn23)cc1`, with -0.329% (inactive).
Turning to `CCN1CCN(C(c2cccnc2)c2cc(Cl)c3cccnc3c2O)CC1` (stereo not given), the activation was 1.75% (inactive).
With `COc1cccc(-c2ccc(C#N)c(SCC(=O)NCCc3ccc(Cl)cc3)n2)c1`, the activation was -0.149% (inactive).
With `O=C(CCNC(=O)c1ccc(Br)cc1)NCCCc1ccccc1`, the activation is 0.558% (inactive).
In the case of `CC(C)COc1ccc(C(=O)OCC(=O)NCCC2=CCCCC2)cc1`, the activation is 0.818% (inactive).
On to `COc1cccc(N2CC(C(=O)NCc3n[nH]c(=O)c4ccccc34)CC2=O)c1` (stereo not given), for which the activation was 3.45% (inactive).
Take `COc1ccccc1NC(=O)Nc1nc(CC(=O)Nc2ccccc2F)cs1`: the activation was -0.165% (inactive).
Turning to `Cc1nc(-c2ccccc2)sc1C1(C)CC(c2cccnc2)=NO1` (stereo not given), the activation is 5.85% (inactive).
As to `O=C1NC(c2ccccc2)Oc2ccccc21` (stereo not given), the activation was -0.318% (inactive).
For `COc1cc(C2CC(=O)N3CN(Cc4ccccc4)CSC3=C2C#N)ccc1OCc1ccccc1` (stereo not given), the activation is 227% (active).
On to `O=C(CNC(=O)C12CC3CC(CC(C3)C1)C2)OCC(=O)N1CCCCC1`, for which the activation is -0.325% (inactive).
On to `C/C=C/c1ccc(OCC(=O)OCC(=O)Nc2c(C)nn(-c3ccccc3)c2C)c(OC)c1`, for which the activation is 0.205% (inactive).
With `CC(C)(C)c1ccc(C(=O)N2CCC(C(=O)N3CCCCC3)CC2)cc1`, the activation was -0.293% (inactive).
In the case of `Cc1cc(=O)[nH]c(SCC(=O)Nc2ccc(Br)cc2)n1`, the activation is 0.205% (inactive).
In the case of `Oc1ccc2ccccc2c1N=Nc1nccs1`, the activation is 68.6% (active).
`Nc1nc(NCCCN2CCOCC2)nc(Nc2ccccc2)c1[N+](=O)[O-]`: the activation was -0.302% (inactive).
With `COc1ccc(-c2cc(C(=O)NCCCn3ccnc3)no2)cc1`, the activation is 1.05% (inactive).
As for `CCOC(=O)c1cc(C(C)C)sc1NC(=O)COC(=O)c1nccnc1N`, the activation is -0.0851% (inactive).
Consider `Cc1nc(-c2ccc(F)cc2)c(CC(=O)Nc2cc(S(=O)(=O)N3CCCCC3)ccc2C)s1`, for which the activation was -0.206% (inactive).
